Laboratory results from PubChem BioAssay (Tox21).
Where “and” joins values, the source holds several entries; their conditions need not be identical. Equal entries are not always repeated. A number with no mark means an inactive call. Where a call stands in place of a potency, no number is given. Calls of active or inactive are those of the source. Unless noted, calls follow the shape of the dose curve; as a rule, active = well fitted curve in the direction sought with a large enough effect in the repeat runs; inconclusive = weak or mixed curves; inactive = no such curve, though single readings can be large; an effect the other way counts as inactive or inconclusive.

Tests used:
[1] = qHTS assay to identify small molecule antagonists of the thyroid receptor (TR) signaling pathway (AID 743065); also: nearly all actives have a fitted effect of over 55% in size; also: potency is read from the fitted curve at half-maximal effect
Method in brief: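 GH3.TRE-Luc rat pituitary cells carrying two TR response elements driving luciferase were plated for 4 h, given compound plus 1 nM T3 (final), and incubated 23.5 h at 37 C. ONE-Glo luminescence measured reporter inhibition; CellTiter-Fluor fluorescence tracked cytotoxicity.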

[2] = test system: thyroid hormone receptor (rat, GH3 cells); assay: qHTS assay to identify small molecule agonists of the thyroid receptor (TR) signaling pathway (AID 743066; calls by dose curve)
[3] = target: Estrogen receptor (Homo sapiens) (UniProt P03372); assay: qHTS assay to identify small molecule antagonists of the estrogen receptor alpha (ER-alpha) signaling pathway (AID 743069; active = well fitted curve in the direction sought with a large enough effect in the signal ratio in the repeat runs, not every such curve was filed as active; inconclusive = weak or mixed curves, or effect the other way; inactive = no such curve, though single readings can be large or run the other way; the % refers to the signal ratio)
Estrogen receptor (Homo sapiens), sequence (P03372 whole entry, looked up): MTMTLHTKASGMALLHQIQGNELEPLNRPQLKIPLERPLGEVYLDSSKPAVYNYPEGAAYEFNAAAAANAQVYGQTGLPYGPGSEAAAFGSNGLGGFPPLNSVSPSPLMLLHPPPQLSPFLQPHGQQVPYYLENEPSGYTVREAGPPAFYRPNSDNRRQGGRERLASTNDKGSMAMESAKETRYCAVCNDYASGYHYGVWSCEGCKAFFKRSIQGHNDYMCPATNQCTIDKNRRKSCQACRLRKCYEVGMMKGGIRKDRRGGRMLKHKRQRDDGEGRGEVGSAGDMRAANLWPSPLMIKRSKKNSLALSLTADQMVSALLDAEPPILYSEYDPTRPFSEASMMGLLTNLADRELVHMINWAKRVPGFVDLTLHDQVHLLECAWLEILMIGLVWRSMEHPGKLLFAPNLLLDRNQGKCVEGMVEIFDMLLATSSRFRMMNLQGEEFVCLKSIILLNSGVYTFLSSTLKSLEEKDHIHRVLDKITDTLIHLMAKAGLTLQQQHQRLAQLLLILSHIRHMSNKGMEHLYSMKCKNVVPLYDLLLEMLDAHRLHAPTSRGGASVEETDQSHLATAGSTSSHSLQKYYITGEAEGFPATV
Method in brief: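 Screening used a UAS-driven beta-lactamase reporter integrated into HEK293 cells expressing ER-alpha, stimulated with 17beta-estradiol alongside test compounds over 18 hr at 37C; signal came from LiveBLAzer B/G FRET fluorescence.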

[4] = qHTS assay to identify small molecule antagonists of the estrogen receptor alpha (ER-alpha) signaling pathway - cell viability counter screen (AID 743074; calls by dose curve; also: nearly all actives have a fitted effect of over 45% in size)
[5] = target: Estrogen receptor (Homo sapiens) (UniProt P03372); assay: qHTS assay to identify small molecule agonists of the estrogen receptor alpha (ER-alpha) signaling pathway (AID 743075; calls by dose curve; also: potency is read from the fitted curve at half-maximal effect)
[6] = target: Estrogen receptor (Homo sapiens) (UniProt P03372); assay: qHTS assay to identify small molecule agonists of the estrogen receptor alpha (ER-alpha) signaling pathway using the BG1 cell line (AID 743079); conditions: BG1Luc4E2 cells, ERE-luciferase agonist, 22 h; also: nearly all actives have a fitted effect of over 20% in size; also: potency is read from the fitted curve at half-maximal effect
[7] = qHTS assay to identify small molecule antagonists of the estrogen receptor alpha (ER-alpha) signaling pathway using the BG1 cell line (AID 743080; calls by dose curve;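 also: BG1 cells stimulated with 17beta-estradiol alongside compound; nearly all actives have a fitted effect of over 25% in size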; also: potency is read from the fitted curve at half-maximal effect)
Method in brief: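 Endogenous full-length ER-alpha in BG1-Luc-4E2 cells drives a stably integrated 4×ERE luciferase gene; compounds were tested against 17beta-estradiol over 21.5 h, with luminescence and multiplexed viability fluorescence recorded.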

[8] = qHTS assay to identify small molecule antagonists of the estrogen receptor alpha (ER-alpha) signaling pathway using the BG1 cell line - cell viability counter screen (AID 743081);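 also: compound given together with 17beta-estradiol as the ER stimulus; nearly all actives have a fitted effect of over 45% in size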
Aromatase (Homo sapiens) = Aromatase (Homo sapiens) (UniProt P11511); assay: qHTS assay to identify aromatase inhibitors (AID 743083); also: nearly all actives have a fitted effect of over 55% in size
Aromatase (Homo sapiens), sequence (P11511 whole entry, looked up): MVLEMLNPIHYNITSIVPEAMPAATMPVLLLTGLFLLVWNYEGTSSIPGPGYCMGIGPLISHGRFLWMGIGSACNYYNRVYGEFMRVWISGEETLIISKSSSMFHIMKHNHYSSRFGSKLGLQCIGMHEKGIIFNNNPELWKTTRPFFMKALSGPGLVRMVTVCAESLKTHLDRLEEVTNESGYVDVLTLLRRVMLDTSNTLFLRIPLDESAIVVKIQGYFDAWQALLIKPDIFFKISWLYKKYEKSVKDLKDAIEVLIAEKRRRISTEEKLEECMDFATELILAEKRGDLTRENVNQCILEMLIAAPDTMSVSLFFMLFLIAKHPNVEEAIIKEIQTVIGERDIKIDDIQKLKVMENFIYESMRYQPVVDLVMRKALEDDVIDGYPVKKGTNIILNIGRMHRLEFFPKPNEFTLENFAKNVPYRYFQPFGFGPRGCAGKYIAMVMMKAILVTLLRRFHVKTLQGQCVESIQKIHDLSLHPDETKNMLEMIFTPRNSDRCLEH

[9] = qHTS assay to identify aromatase inhibitors - cell viability counter screen (AID 743084);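 also: cells stimulated with testosterone during compound exposure; nearly all actives have a fitted effect of over 55% in size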

## CCCN1CCC[C@@H]2Cc3nc(N)ncc3C[C@H]21
[1]
  Potency: inactive
[2]
  Potency: inactive
[3]
  Potency: inactive
[4]
  Potency: inactive
[5]
  Potency: inactive
[6]; at 70.3 µM (top of the series)
  activation: -11.9%
[7]
  Potency: inactive
[8]
  Potency: inactive
Aromatase (Homo sapiens)
  Potency: inactive
[9]
  Potency: inactive

## CCCCCCC(=O)CCCCCC/C=C/C[C@@H](O)[C@H](O)[C@@](N)(CO)C(=O)O
[1]
  Potency: inactive
[2]
  Potency: inactive
[3]
  Potency: inactive
[4]
  Potency: inactive
[5]
  Potency: inactive
[6]; at 70.3 µM (top of the series)
  activation: -8.98% and -0.434%
[7]
  Potency: inactive
[8]
  Potency: inactive
Aromatase (Homo sapiens)
  Potency: inactive
[9]
  Potency: inactive

## COc1ccc(CN2CCNCC2)c(OC)c1OC
[1]
  Potency: inactive
[2]
  Potency: inactive
[3]
  Potency: inactive
[4]
  Potency: inactive
[5]
  Potency: inactive
[6]; at 32.5 µM (top of the series)
  activation: 3.39%
[7]
  Potency: inactive
[8]
  Potency: inactive
Aromatase (Homo sapiens)
  Potency: inactive
[9]
  Potency: inactive

## BrCc1ccc(Br)cc1
[1]
  Potency: inactive
[2]
  Potency: inactive
[3]
  Potency: inactive
[4]
  Potency: inactive
[5]
  Potency: inactive
[6]; at 70.3 µM (top of the series)
  activation: -9.06%
[7]
  Potency: inactive
[8]
  Potency: inactive
Aromatase (Homo sapiens)
  Potency: inactive
[9]
  Potency: inactive

## O=C1CC(=O)NC(=O)N1
[1]
  Potency: inactive
[2]
  Potency: inactive
[3]
  Potency: inactive
[4]
  Potency: inactive
[5]
  Potency: inactive
[6]; at 70.3 µM (top of the series)
  activation: -4.6%
[7]
  Potency: inactive
[8]
  Potency: inactive
Aromatase (Homo sapiens)
  Potency: inactive
[9]
  Potency: inactive

## O=CCCl
[1]
  Potency: inactive
[2]
  Potency: inactive
[3]
  Potency: inactive
[4]
  Potency: inactive
[5]
  Potency: inactive
[6]; at 70.3 µM (top of the series)
  activation: 14.1%
[7]
  Potency: inactive
[8]
  Potency: inactive
Aromatase (Homo sapiens)
  Potency: inactive
[9]
  Potency: inactive

## C=CCCC#N
[1]
  Potency: inactive
[2]
  Potency: inactive
[3]
  Potency: inactive
[4]
  Potency: inactive
[5]
  Potency: inactive
[6]; at 70.3 µM (top of the series)
  activation: -1.77%
[7]
  Potency: inactive
[8]
  Potency: inactive
Aromatase (Homo sapiens)
  Potency: inactive
[9]
  Potency: inactive

## O=C(Cl)C(Cl)Cl
[1]
  Potency: inactive
[2]
  Potency: inactive
[3]
  Potency: inactive
[4]
  Potency: inactive
[5]
  Potency: inactive
[6]; at 70.3 µM (top of the series)
  activation: 0.358%
[7]
  Potency: inactive
[8]
  Potency: inactive
Aromatase (Homo sapiens)
  Potency: inactive
[9]
  Potency: inactive

## NC1(c2ccccc2)CCCCC1
[1]
  Potency: 48.1 µM (active)
[2]
  Potency: inactive
[3]
  Potency: inactive
[4]
  Potency: inactive
[5]
  Potency: inactive
[6]; at 70.3 µM (top of the series)
  activation: 0.0889%
[7]
  Potency: inactive
[8]
  Potency: inactive
Aromatase (Homo sapiens)
  Potency: inactive
[9]
  Potency: inactive

## C=CC1(C)OC(=O)N(c2cc(Cl)cc(Cl)c2)C1=O (stereo not given)
[1]
  Potency: inactive
[2]
  Potency: inactive
[3]
  Potency: inactive
[4]
  Potency: inactive
[5]
  Potency: inactive
[6]; at 70.3 µM (top of the series)
  activation: -20.8% and -18.1%
[7]
  Potency: inactive
[8]
  Potency: inactive
Aromatase (Homo sapiens)
  Potency: inactive
[9]
  Potency: inactive

## O=C(Cl)C(Cl)(Cl)Cl
[1]
  Potency: inactive
[2]
  Potency: inactive
[3]
  Potency: inactive
[4]
  Potency: inactive
[5]
  Potency: inactive
[6]; at 95 µM (top of the series)
  activation: 9.01%
[7]
  Potency: inactive
[8]
  Potency: inactive
Aromatase (Homo sapiens)
  Potency: inactive
[9]
  Potency: inactive

## Cc1ccc(Cl)c(O)c1
[1]
  Potency: inactive
[2]
  Potency: inactive
[3]
  Potency: inactive
[4]
  Potency: inactive
[5]
  Potency: inactive
[6]; at 70.3 µM (top of the series)
  activation: 9.43%
[7]
  Potency: inactive
[8]
  Potency: inactive
Aromatase (Homo sapiens)
  Potency: inactive
[9]
  Potency: inactive

## NCCOS(=O)(=O)O
[1]
  Potency: inactive
[2]
  Potency: inactive
[3]
  Potency: inactive
[4]
  Potency: inactive
[5]
  Potency: inactive
[6]; at 70.3 µM (top of the series)
  activation: -1.11%
[7]
  Potency: inactive
[8]
  Potency: inactive
Aromatase (Homo sapiens)
  Potency: inactive
[9]
  Potency: inactive

## O=C(Cl)CCl
[1]
  Potency: inactive
[2]
  Potency: inactive
[3]
  Potency: inactive
[4]
  Potency: inactive
[5]
  Potency: inactive
[6]; at 95 µM (top of the series)
  activation: 0.754%
[7]
  Potency: inactive
[8]
  Potency: inactive
Aromatase (Homo sapiens)
  Potency: inactive
[9]
  Potency: inactive

## NC(=O)CS(=O)C(c1ccccc1)c1ccccc1 (stereo not given)
[1]
  Potency: inactive
[2]
  Potency: inactive
[3]
  Potency: inactive
[4]
  Potency: inactive
[5]
  Potency: inactive
[6]; at 70.3 µM (top of the series)
  activation: -2.29%
[7]
  Potency: inactive
[8]
  Potency: inactive
Aromatase (Homo sapiens)
  Potency: inactive

## CCNc1nc(Cl)nc(NC(C)(C)C)n1
[1]
  Potency: inactive
[2]
  Potency: inactive
[3]
  Potency: inactive
[4]
  Potency: inactive
[5]
  Potency: 61.6 µM [inconclusive] (active)
[6]
  Potency: 9.69 µM (active)
[7]
  Potency: inactive
[8]
  Potency: inactive
Aromatase (Homo sapiens)
  Potency: inactive
[9]
  Potency: inactive

## CC(O)CCl (stereo not given)
[1]
  Potency: inactive
[2]
  Potency: inactive
[3]
  Potency: inactive
[4]
  Potency: inactive
[5]
  Potency: inactive
[6]; at 70.3 µM (top of the series)
  activation: 8.02%
[7]
  Potency: inactive
[8]
  Potency: inactive
Aromatase (Homo sapiens)
  Potency: inactive
[9]
  Potency: inactive

## COP(=O)(O)OC
[1]
  Potency: inactive
[2]
  Potency: inactive
[3]
  Potency: inactive
[4]
  Potency: inactive
[5]
  Potency: inactive
[6]; at 95 µM (top of the series)
  activation: -8.98%
[7]
  Potency: inactive
[8]
  Potency: inactive
Aromatase (Homo sapiens)
  Potency: inactive
[9]
  Potency: inactive

## Clc1cc2c(cc1Cl)Oc1cc(Cl)c(Cl)cc1O2
[1]
  activity, negative = inhibition: 0.19% [at 0.341 µM]
[2]
  activation: -1.12% [at 0.329 µM]
[3]
  activity, negative = inhibition: -7.88% [at 0.274 µM]
[4]
  activity, negative = cytotoxicity: 14.4% [at 0.274 µM]
[5]
  activation: -4.62% [at 0.274 µM]
[6]; at 0.341 µM (top of the series)
  activation: -0.247%
[7]
  Potency: 0.0007 µM (active)
[8]
  activity change, negative = cytotoxicity: -0.0382% [at 0.341 µM]
[9]
  activity change, negative = cytotoxicity: 1.38% [at 0.342 µM]

## N=C(N)[Se]
[1]
  Potency: inactive
[2]
  Potency: inactive
[3]
  Potency: inactive
[4]
  Potency: inactive
[5]
  Potency: inactive
[6]; at 95 µM (top of the series)
  activation: -2.62%
[7]
  Potency: inactive
Aromatase (Homo sapiens)
  Potency: inactive
[9]
  Potency: inactive

## CC(C)(C1CCC(O)CC1)C1CCC(O)CC1 (stereo not given)
[1]
  Potency: inactive
[2]
  Potency: inactive
[3]
  Potency: inactive
[4]
  Potency: inactive
[5]
  Potency: 49 µM [activator] (active)
[6]
  Potency: 54.5 µM (active)
[7]
  Potency: inactive
[8]
  Potency: inactive
Aromatase (Homo sapiens)
  Potency: inactive
[9]
  Potency: inactive

## Clc1nc(Cl)nc(Nc2ccccc2Cl)n1
[1]
  Potency: inactive
[2]
  Potency: inactive
[3]
  Potency: inactive
[5]
  Potency: inactive
[6]; at 70.3 µM (top of the series)
  activation: 9.21%
[7]
  Potency: inactive
[8]
  Potency: inactive
Aromatase (Homo sapiens)
  Potency: inactive
[9]
  Potency: inactive

## N#CN=C1SCCN1Cc1ccc(Cl)nc1
[1]
  Potency: inactive
[2]
  Potency: inactive
[3]
  Potency: inactive
[5]
  Potency: inactive
[6]; at 70.3 µM (top of the series)
  activation: -2.73%
[7]
  Potency: inactive
[8]
  Potency: inactive
Aromatase (Homo sapiens)
  Potency: inactive
[9]
  Potency: inactive
